Laboratory results: PubChem BioAssay AID1159580 (chemical genetic matrix, 2015)
The campaign covered roughly 5,500 compounds. About 2,000 (36%) were called active. Inconclusive results (about 18%) are left out. Rule as the data show it: active = normalized growth mostly below about 0.91 (no sharp cut-off); inconclusive = no clear call, values can overlap the other calls; inactive = mostly above about 0.92. This is one part of the list.

Experiment: chemical genetic growth profiling, strain panel (AID 1159580);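 also: tested at 20 µM; growth read once vehicle control cultures reached saturation at 30 °C; 1 = growth at the plate median or of vehicle wells; lower values mean less growth of the strain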
Settings: S. cerevisiae deletion strains, growth OD
[1] = locus YDL101C, strain DUN1, hits give low values
[2] = locus YJL095W, strain BCK1, hits give low values
[3] = locus YOR061W, strain CKA2, hits give low values

Measured: normalized growth

C/C=C(\C)C(=O)OC1[C@@H]2C=C3C4CC(=O)O[C@@H](c5ccoc5)[C@]4(C)CCC3[C@@](C)(C2=O)[C@@H](C(O)C(=O)OC)C1(C)C (some centres undefined)
inactive: locus YBR021W, strain FUR4, hits give low values 1 | locus YBR229C, strain ROT2, hits give low values 0.997 | locus YCL029C, strain bik1, hits give low values 1.01 | locus YDL035C, strain GPR1, hits give low values 0.994 | locus YDL074C, strain BRE1, hits give low values 1.03 | [1] 1.01 | locus YDL134C, strain PPH21, hits give low values 1.01 | locus YDL185W, strain tfp1, hits give low values 1.02 | locus YDL192W, strain arf1, hits give low values 1.01 | locus YDR101C, strain arx1, hits give low values 1.01 | locus YDR162C, strain NBP2, hits give low values 1.01 | locus YDR318W, strain mcm21, hits give low values 1.02 | locus YDR388W, hits give low values 1.02 | locus YDR502C, strain sam2, hits give low values 1.03 | locus YER110C, hits give low values 1.01 | locus YER155C, strain BEM2, hits give low values 1 | locus YER167W, strain BCK2, hits give low values 0.994 | locus YGL078C, strain dbp3, hits give low values 1.03 | locus YGL086W, strain mad1, hits give low values 1.01 | locus YGL248W, strain PDE1, hits give low values 1 | locus YGR135W, strain pre9, hits give low values 1.03 | locus YGR252W, strain gcn5, hits give low values 1.02 | locus YHR079C, strain IRE1 (second series), hits give low values 1.03 | locus YHR094C, strain hxt1, hits give low values 1.03 | locus YHR129C, strain ARP1, hits give low values 1 | locus YHR200W, strain rpn10, hits give low values 1.02 | locus YIL066C, strain RNR3, hits give low values 0.997 | locus YIL073C, strain SPO22, hits give low values 1.05 | locus YIL125W, strain kgd1, hits give low values 1.01 | locus YIR030C, strain dcg1, hits give low values 1.02 | [2] 1.03 | locus YJL134W, strain LCB3, hits give low values 1.01 | locus YJL168C, strain set2, hits give low values 1.02 | locus YJL187C, strain SWE1 (second series), hits give low values 1.02 | locus YJR043C, strain POL32, hits give low values 0.983 | locus YJR075W, strain HOC1, hits give low values 1.02 | locus YKL009W, strain mrt4, hits give low values 1 | locus YKL068W, hits give low values 1.01 | locus YKL085W, strain MDH1 (second series), hits give low values 0.996 | locus YKL085W, strain MDH1, hits give low values 0.996 | locus YKL190W, strain CNB1, hits give low values 1 | locus YKR001C, strain vps1, hits give low values 1.03 | locus YLR039C, strain RIC1, hits give low values 1 | locus YLR058C, strain SHM2, hits give low values 1 | locus YLR102C, strain apc9, hits give low values 1.01 | locus YLR262C, strain YPT6, hits give low values 0.97 | locus YLR268W, strain sec22, hits give low values 1.02 | locus YLR342W, strain FKS1 (second series), hits give low values 0.998 | locus YLR371W, strain rom2, hits give low values 1.02 | locus YLR418C, strain cdc73, hits give low values 1.05 | locus YML016C, strain PPZ1, hits give low values 0.999 | locus YML032C, strain rad52, hits give low values 1.02 | locus YML124C, strain tub3, hits give low values 1.01 | locus YMR078C, strain ctf18, hits give low values 1.01 | locus YMR223W, strain ubp8, hits give low values 1.02 | locus YMR307W, strain GAS1, hits give low values 0.998 | locus YNL067W, strain RPL9B, hits give low values 1.02 | locus YNL128W, strain TEP1, hits give low values 1 | locus YNL233W, strain BNI4, hits give low values 1.05 | locus YNL250W, strain rad50, hits give low values 1.01 | locus YNL271C, strain bni1, hits give low values 1.02 | locus YNL298W, strain CLA4, hits give low values 1.01 | locus YNL307C, strain MCK1, hits give low values 1.01 | locus YNR052C, strain pop2, hits give low values 1.03 | locus YOL006C, strain TOP1, hits give low values 0.976 | locus YOL012C, strain htz1 1.07 | locus YOL147C, strain pex11, hits give low values 1.01 | [3] 1 | locus YOR069W, strain VPS5, hits give low values 1 | locus YOR136W, strain idh2, hits give low values 1.01 | locus YOR144C, strain elg1, hits give low values 1.01 | locus YOR184W, strain ser1, hits give low values 1 | locus YOR316C, strain cot1, hits give low values 1.01 | locus YPR119W, strain clb2, hits give low values 1.02 | locus YPR141C, strain kar3, hits give low values 1.02 | locus YPR163C, strain tif3, hits give low values 1.01 | locus YPR167C, strain met16, hits give low values 1.02 | strain wtn01, hits give low values 0.994

N#Cc1c(N)sc2c1CCc1ccccc1-2
active: locus YBL105C, strain PKC1, hits give low values 0.897 | locus YDL017W, strain CDC7, hits give low values 0.899 | locus YDL132W, strain cdc53, hits give low values 0.884 | locus YDL214C, strain PRR2, hits give low values 0.671 | locus YDR052C, strain DBF4, hits give low values 0.905 | locus YDR226W, strain ADK1, hits give low values 0.887 | locus YDR477W, strain SNF1, hits give low values 0.546 | locus YER123W, strain YCK3, hits give low values 0.596 | locus YER133W, strain GLC7, hits give low values 0.499 | locus YFR003C, strain YPI1, hits give low values 0.894 | locus YFR028C, strain CDC14, hits give low values 0.884 | locus YGR040W, strain KSS1, hits give low values 0.452 | locus YGR052W, strain FMP48, hits give low values 0.508 | locus YHR030C, strain SLT2, hits give low values 0.479 | locus YHR082C, strain KSP1, hits give low values 0.568 | locus YHR205W, strain SCH9, hits give low values 0.558 | locus YJL157C, strain FAR1, hits give low values 0.605 | locus YJR016C, strain ILV3, hits give low values 0.892 | locus YJR066W, strain TOR1 (second series), hits give low values 0.474 | locus YJR066W, strain TOR1, hits give low values 0.458 | locus YKL048C, strain ELM1, hits give low values 0.798 | locus YKL067W, strain YNK1, hits give low values 0.664 | locus YKL101W, strain HSL1, hits give low values 0.66 | locus YKL193C, strain SDS22, hits give low values 0.888 | locus YKL203C, strain TOR2, hits give low values 0.489 | locus YLR113W, strain HOG1, hits give low values 0.806 | locus YLR133W, strain CKI1, hits give low values 0.593 | locus YLR403W, strain SFP1, hits give low values 0.401 | locus YML070W, strain DAK1, hits give low values 0.642 | locus YMR001C, strain CDC5, hits give low values 0.886 | locus YMR205C, strain PFK2 (second series), hits give low values 0.69 | locus YMR277W, strain FCP1, hits give low values 0.88 | locus YNL006W, strain LST8, hits give low values 0.903 | locus YNL020C, strain ARK1, hits give low values 0.611 | locus YNL161W, strain CBK1, hits give low values 0.898 | locus YNL183C, strain NPR1, hits give low values 0.492 | locus YNL207W, strain RIO2, hits give low values 0.867 | locus YNL307C, strain MCK1 (second series), hits give low values 0.508 | locus YOL136C, strain PFK27, hits give low values 0.636 | [3] 0.616 | locus YOR119C, strain RIO1, hits give low values 0.506 | locus YPL031C, strain PHO85, hits give low values 0.464 | locus YPL153C, strain RAD53, hits give low values 0.494 | locus YPL204W, strain HRR25, hits give low values 0.491 | locus YPL209C, strain IPL1, hits give low values 0.888
inactive: locus YAR019C, strain CDC15, hits give low values 0.896 | locus YBR135W, strain CKS1, hits give low values 0.898 | locus YBR136W, strain MEC1, hits give low values 0.896 | locus YBR160W, strain CDC28, hits give low values 0.905 | locus YDL028C, strain MPS1, hits give low values 0.898 | [1] 0.929 | locus YDL108W, strain KIN28, hits give low values 0.898 | locus YDR054C, strain cdc34, hits give low values 0.89 | locus YFL009W, strain cdc4, hits give low values 0.903 | locus YFL029C, strain CAK1, hits give low values 0.891 | locus YFR019W, strain FAB1, hits give low values 0.833 | locus YGR092W, strain DBF2, hits give low values 0.545 | locus YHR079C, strain IRE1, hits give low values 0.593 | locus YIL147C, strain SLN1, hits give low values 0.894 | [2] 0.508 | locus YJL128C, strain PBS2, hits give low values 0.918 | locus YNL222W, strain SSU72, hits give low values 0.897 | locus YOL078W, strain AVO1, hits give low values 0.898 | locus YOR231W, strain MKK1, hits give low values 0.653 | locus YOR329C, strain SCD5, hits give low values 0.91 | locus YPL256C, strain CLN2, hits give low values 0.97 | locus YPR025C, strain CCL1, hits give low values 0.911 | locus YPR106W, strain ISR1, hits give low values 0.918 | locus YPR111W, strain DBF20, hits give low values 0.912 | strain NNK1, hits give low values 0.915 | strain TSCII, hits give low values 0.899
